# Assay outcomes as filed in PubChem BioAssay.
# PLAP activator: activates human placental alkaline phosphatase; P05187; purified PLAP enzyme, luminescent substrate read-out; active compounds read high; 96,000 tested, 1.2% active; activation fold at 20 µM; in the data active means activation fold above about 2
# Cav3 T inh: blocks human Cav3.2 T-type calcium channel. AID 449739. 100,000 tested, 4% active. O95180. B-score at 10 µM. Cav3.2-expressing cells, Fluo-4 calcium fluorescence FDSS; active compounds read low;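 active means single-dose well whose peak fluorescence ratio is a statistical outlier from its plate by either plate-standardised score or position-corrected B-score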
# * = called active by the depositor; nt = no result shown. This is a sample that favours compounds with a hit; in the whole collection about 7.6% have one here.
SMILES,PLAP activator,Cav3 T inh
Cc1ccc(OCc2nc(-c3ccccn3)n[nH]2)cc1,2.6*,0.39
Cc1cccc(N2CCN(C(=O)c3c(C)nn(Cc4ccccc4Cl)c3C)CC2)c1C,1.7,-5.5*
Cc1ccc(S(=O)(=O)N2Cc3ccccc3CC2C(=O)Nc2ccc3c(c2)OCO3)cc1 (centres undefined),1.6,-4.5*
Cc1cccc(OCc2nc(-c3ccccn3)n[nH]2)c1,1.9,0.48
Cc1nc2c(Br)cc(Br)cc2cc1O,1.1,-5.1*
CC1(c2nnc(-c3ccncc3)o2)CC(c2cccc(Cl)c2)=NO1 (centres undefined),nt,0.008
